# Test results from PubChem BioAssay (NCI).
# Compounds without any hit were thinned out: in the full panel of roughly 83,000, 20% have a hit.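 Step 1: grow cells in 96-well plates. Step 2: add test compound at a single concentration. Step 3: incubate 48 h. Step 4: record percent growth.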 A number with no mark means an inactive call. Calls of active or inactive are those of the source. Rule for the calls: active = growth percent below 10; inactive = the rest.
# Legend:
# Test in all cases: NCI-60 one-dose screen, 48 h (100 = growth as untreated, 0 = no growth, -100 = all killed)
# [1] = test system: SR leukemia; conditions: 10 µM unless noted
# [2] = test system: RPMI-8226 leukemia; conditions: 10 µM unless noted
# [3] = test system: OVCAR-8 ovarian; conditions: 10 µM unless noted
# [4] = test system: OVCAR-5 ovarian; conditions: 10 µM unless noted
# [5] = test system: OVCAR-4 ovarian; conditions: 10 µM
# [6] = test system: IGROV1 ovarian; conditions: 10 µM unless noted
# [7] = test system: OVCAR-3 ovarian; conditions: 10 µM unless noted
# [8] = test system: HS 578T breast; conditions: 10 µM unless noted
# [9] = test system: NCI/ADR-RES ovarian; conditions: 10 µM unless noted
# [10] = test system: T-47D breast; conditions: 10 µM unless noted
# [11] = test system: BT-549 breast; conditions: 10 µM unless noted
# [12] = test system: MDA-MB-435 melanoma; conditions: 10 µM unless noted
# [13] = test system: SW-620 colon; conditions: 10 µM unless noted
# [14] = test system: MCF7 breast; conditions: 10 µM unless noted
# [15] = test system: HCT-116 colon; conditions: 10 µM unless noted
# [16] = test system: HCC-2998 colon; conditions: 10 µM unless noted
# [17] = test system: KM12 colon; conditions: 10 µM unless noted
Structure (SMILES),growth [1],growth [2],growth [3],growth [4],growth [5],growth [6],growth [7],growth [8],growth [9],growth [10],growth [11],growth [12],growth [13],growth [14],growth [15],growth [16],growth [17]
C[C@@H]1C[C@H]2C(=O)O[C@@H](C)[C@H](NC(=O)[C@H](Cc3cc(F)cc(F)c3)NC(=O)Nc3ccc(C4CC4)cc3F)C(=O)N3CCC[C@H]3C(=O)N3CCCC[C@H]3C(=O)N[C@@H](C)C(=O)N2C1,27.8%,14%,11%,-2.59% (active),7.8% (active),28.5%,5.07% (active),18.1%,14.9%,5.43% (active),-1.76% (active),3.38% (active),27.7%,12.7%,-4.75% (active),-10.3% (active),15.6%
c1ccc(-c2nc(N3CCCNCC3)c3nc(-c4ccccc4)oc3n2)cc1,0.248% (active),-15.7% (active),59.5%,87.9%,76.3%,-56% (active),-69.8% (active),83.6%,-11.8% (active),46.9%,95.3%,-85.7% (active),-77.1% (active),-66.7% (active),-74.8% (active),-88.7% (active),-74.7% (active)
CCn1cc(-c2[nH]c(=S)ncc2-c2ccc(Cl)cc2)c(-c2ccc(Br)cc2)n1,93.1%,77.6%,86.9%,90.5%,94.2%,81.5%,97.4%,108%,82.5%,59.3%,91.2%,85%,103%,84.8%,72.6%,99.5%,94%
O=C1CC(c2ccc3c(c2)OCO3)Nc2ccccc21 (stereo unspecified),19%,15.4%,22.3%,54.3%,51.7%,53.5%,-19.5% (active),20.2%,1.78% (active),27.5%,42.2%,-22.6% (active),19.2%,15.9%,17%,35.3%,17.1%
Cn1cc(-c2nnc(-c3ccccc3)s2)c2cc(Br)cnc21,90.7%,85.8%,94.4%,94.9%,68%,43.7%,84.5%,79.9%,90.4%,44%,104%,92.6%,82.5%,40.5%,108%,101%,87.6%
COc1ncc(-c2ccc3nccc(C#CCCCCC(=O)O)c3c2)cc1NS(=O)(=O)c1ccc(F)cc1F,63.8%,47.4%,35.4%,22.7%,50.3%,-13% (active),19.8%,-10.2% (active),56%,-18.1% (active),4.54% (active),29.5%,50.7%,6.95% (active),41.1%,29.4%,41.6%
Fc1cc2[nH]ncc2c2c3c(c(-c4cn[nH]c4)nc12)CCCC3,13.8%,1.77% (active),4.78% (active),4.24% (active),16.1%,1.4% (active),7.22% (active),-3.3% (active),34.7%,-19.3% (active),-17.3% (active),5.22% (active),5.91% (active),3.02% (active),5.6% (active),16.5%,5.18% (active)
CNC(=O)c1cc(Oc2ccc3nc(NC(=O)c4ccc5ncccc5c4)sc3c2)ccn1,88.8%,71.9%,100%,106%,87.4%,93.3%,98.9%,108%,88.8%,51.3%,82.4%,91.6%,112%,88%,103%,106%,101%
